ssDAF12 agonist: activates DAF-12 receptor from parasite S. stercoralis | HEK293 ssDAF-12/GRIP1 lit1-tk-luc reporter, luminescence; % of 3 µM dafachronic acid response | activation, % at 6.8 µM | actives 1% (n = 370,000);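 active means activation above the mean over all tested compounds plus 3 SD, cut at about 0.9% in these data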
DAX1 inh-1: inhibitors of DAX1 repression of SF-1 activated StAR promoter. HEK293T StAR-luciferase reporter, SF-1/DAX-1 repression relief. inhibition, % at 6.8 µM. actives 1.1% (n = 370,000);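 active means inhibition above the mean over all tested compounds plus 3 SD, cut at about 3.6% in these data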;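 further: higher inhibition means more luminescence from relief of DAX-1 repression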
hcDAF-12 act: H. contortus DAF-12 activation, primary screen. actives 1.4% (n = 370,000). activation, % at 6.8 µM. AID 652067. HEK293 hcDAF-12 lit1-tk-luc reporter, luminescence; 0% DMSO, 100% Δ7-dafachronic acid;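 active means activation above the mean of all tested compounds plus 3 SD, cut at about 5.5% in these data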
hgDAF12 agonist: hgDAF-12 agonism, primary luciferase screen; HEK293 GAL4-hgDAF12 UAS-luciferase reporter, agonist luminescence; normalized to butyrate control; activation, % at 6.8 µM; actives 1.8% (n = 370,000); AID 687014;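 active means activation above a cutoff set at the mean of all screened compounds plus 3 SD, cut at about 10% in these data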
DAX1 inh-2: NR0B1 (DAX1) inhibition; P51843; HEK293 Gal4-DAX1 luciferase reporter, luminescence; inhibition, % at 6.75 µM; actives 0.99% (n = 340,000); AID 504766;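 active means inhibition above the mean over all tested compounds plus 3 SD, cut at about 4.2% in these data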;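 further: inhibition shows as a rise in luminescence from relieved DAX1 repression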
LXR ag: LXR-beta agonism as hcDAF-12 counter-screen; HEK293 Gal4-LXR tk-luc reporter, luminescence, 24 h; normalized: DMSO 0%, positive control 100%; 3,400 tested, under 10 active; shares compounds with hcDAF-12 act; AID 743027; activation, % at 6.8 µM;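 active means mean percent activation of the reporter above a cutoff set as the average over tested compounds plus their standard deviation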
Target sequence (P55055 whole entry, looked up, the tested form may be a part): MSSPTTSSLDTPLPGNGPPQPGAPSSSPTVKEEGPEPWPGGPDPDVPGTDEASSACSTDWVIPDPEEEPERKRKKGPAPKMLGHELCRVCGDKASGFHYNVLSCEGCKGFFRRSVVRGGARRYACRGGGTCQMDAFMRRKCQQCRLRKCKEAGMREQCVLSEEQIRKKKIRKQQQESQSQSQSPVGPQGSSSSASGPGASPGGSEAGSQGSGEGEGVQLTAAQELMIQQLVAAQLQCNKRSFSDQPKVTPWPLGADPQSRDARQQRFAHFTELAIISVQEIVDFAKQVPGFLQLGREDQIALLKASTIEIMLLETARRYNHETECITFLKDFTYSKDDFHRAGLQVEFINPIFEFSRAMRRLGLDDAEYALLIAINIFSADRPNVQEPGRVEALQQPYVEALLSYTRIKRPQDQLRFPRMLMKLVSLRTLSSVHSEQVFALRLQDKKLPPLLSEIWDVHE
hcDAF12 ag: confirmation of H. contortus DAF-12 agonists; activation, % at 6.8 µM; actives 61% (n = 3,400); AID 743032; HEK293 hcDAF-12 lit1-tk-luc reporter, luminescence; % of Δ7-dafachronic acid response; shares compounds with hcDAF-12 act;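 active means mean activation across triplicate tests above the threshold derived from the earlier primary screen, cut at about 5.5% in these data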
hgDAF12 ag: hgDAF-12 agonism, confirmation assay | actives 80% (n = 3,300) | shares compounds with hgDAF12 agonist | activation, % at 6.8 µM | HEK293 GAL4-hgDAF12 luciferase reporter, agonist mode; percent of butyrate response;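 active means mean activation over triplicate wells above the hit cutoff derived from the earlier primary screen, cut at about 11% in these data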
LXRb DAF12 ctr: activates human LXR-beta, counter-screen for DAF-12 agonists. 3,300 tested, under 10 active. shares compounds with hgDAF12 agonist. activation, % at 6.8 µM. HEK293 Gal4-LXR luciferase reporter, 24 h;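 active means mean activation of the triplicate above a set limit carried over from the primary screen, none filed active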
Large screens that a line does not name were inactive (follow-up assays come after a bar, where shown). Shown are actives, neighbours in structure and some others; about 4.1% of the full set was active somewhere.

COc1ccc(NC(=O)c2cc3ccccc3cc2OC)cc1	ssDAF12 agonist 3.2, hcDAF-12 act 12.5, hgDAF12 agonist 14.7 | LXR ag inactive | hcDAF12 ag 11.6 | hgDAF12 ag 16.9 | LXRb DAF12 ctr inactive
O=C(CCc1nnc(CCc2c[nH]c3ccccc23)o1)NC1CCC1	ssDAF12 agonist 1.1, hcDAF-12 act 7.6, hgDAF12 agonist 15.7 | LXR ag inactive | hcDAF12 ag 6.2 | hgDAF12 ag 12.5 | LXRb DAF12 ctr inactive
c1ccc(CSc2nc3ccccc3[nH]2)cc1	DAX1 inh-1 3.8, hcDAF-12 act 8.6, hgDAF12 agonist 22.0 | LXR ag inactive | hcDAF12 ag 7.4 | hgDAF12 ag 16.7 | LXRb DAF12 ctr inactive
COc1ccc(C(=O)N=c2nc3ccccn3s2)cc1	ssDAF12 agonist 1.3, hcDAF-12 act 13.8, hgDAF12 agonist 17.2 | LXR ag inactive | hcDAF12 ag 6.0 | hgDAF12 ag 11.0 | LXRb DAF12 ctr inactive
C/C(=N/NC(=O)c1cccs1)c1c(C)[nH]n(-c2nc3ccccc3s2)c1=O	DAX1 inh-1 4.0, hcDAF-12 act 7.7, hgDAF12 agonist 16.9 | LXR ag inactive | hcDAF12 ag inactive | hgDAF12 ag inactive | LXRb DAF12 ctr inactive
CCN1CCCCC(NC(=O)c2ccccc2OC)C1=O (stereo unspecified)	none (no result: DAX1 inh-2)
CCN(CCn1cccn1)C(=O)c1cc(COc2cc(C)ccc2C)on1	ssDAF12 agonist 1.7, hcDAF-12 act 7.5, hgDAF12 agonist 14.3 | LXR ag inactive | hcDAF12 ag inactive | hgDAF12 ag 12.2 | LXRb DAF12 ctr inactive
COc1ccccc1N1CCN(c2ccc(-c3ccccc3)nn2)CC1	ssDAF12 agonist 1.3, hcDAF-12 act 7.1, hgDAF12 agonist 18 | LXR ag inactive | hcDAF12 ag inactive | hgDAF12 ag inactive | LXRb DAF12 ctr inactive
COc1cc2ccccc2cc1C(=O)Nc1ccccc1Cl	ssDAF12 agonist 2.2, hcDAF-12 act 12.2, hgDAF12 agonist 15.7, DAX1 inh-2 4.8 | LXR ag inactive | hcDAF12 ag 15.0 | hgDAF12 ag 19.5 | LXRb DAF12 ctr inactive
CC1CCN(C(=O)c2ncn3c2C(=O)NC[C@H]3C)CC1	none (no result: DAX1 inh-2)
CN(C)c1ccc(N=Nc2cccc3ccoc23)cc1	ssDAF12 agonist 1.6, hcDAF-12 act 16.5, hgDAF12 agonist 19.2, DAX1 inh-2 6.5 | LXR ag inactive | hcDAF12 ag 9.0 | hgDAF12 ag 20.4 | LXRb DAF12 ctr inactive
C[C@@H]1ON(C)[C@H]2C[C@H]3c4[nH]c5c(-c6ccccc6)cccc5c4CCN3C[C@@H]12	none (no result: DAX1 inh-2)
COC(=O)c1cc2c(c3c4cc(F)ccc4n(S(=O)(=O)c4ccc(C)cc4)c13)C(=O)N(Cc1ccccc1OC)C2	none (no result: DAX1 inh-2)
Clc1ccc([C@H]2OC[C@@]3(CNCc4ccccc4)CS[C@H](c4ccc(Cl)cc4)N23)cc1	none (no result: DAX1 inh-1, DAX1 inh-2)
N[C@@H](Cc1ccc(O)c(O)c1)C(=O)O	none
Cc1ccc(/C=C/C(=O)N2CCc3ccccc3C2)cc1	none
COc1ccc(CNc2nc3ccccc3n2C(C)C)c(O)c1	none
Oc1ccc(/C=N/Nc2cccc(Cl)n2)c(O)c1	ssDAF12 agonist 2.2, hcDAF-12 act 10, hgDAF12 agonist 14, DAX1 inh-2 6.3 | LXR ag inactive | hcDAF12 ag inactive | hgDAF12 ag 19 | LXRb DAF12 ctr inactive
O=C(c1cc(-c2ccc(O)cc2)on1)N1CCCCCC1	hcDAF-12 act 6.8, hgDAF12 agonist 14, DAX1 inh-2 5.1 | LXR ag inactive | hcDAF12 ag inactive | hgDAF12 ag 17 | LXRb DAF12 ctr inactive

Screening data deposited in PubChem BioAssay by The Scripps Research Institute Molecular Screening Center.
